Screening data as filed in PubChem BioAssay.
Only some compounds are listed: those with a hit (about 3.1% of all), similar ones and a draw of the others.
esBAF inh: blocks esBAF chromatin remodeling in mouse ES cells. Bmi1-luciferase knock-in reporter, 24 h; 100% = twice the neutral-well signal. reporter increase, % at 12.5 µM. actives 2% (n = 350,000). AID 602393; in the data active = activation above about 40%; inconclusive = no clear call, values can overlap the other calls;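 note: 0% = median of the plate's neutral control wells and 100% = double that signal; a rise in the Bmi1 reporter signal indicates esBAF inhibition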
Rtt109 HAT inh: inhibitors of Candida albicans Rtt109/Vps75 histone acetyltransferase | actives 0.16% (n = 330,000) | purified Rtt109/Vps75, ThioGlo CoA-SH fluorescence, 4 h | inhibition, % at 34.9 µM | Q5AAJ8;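 active = inhibition of at least 50% in every replicate; inconclusive = best replicate reaches 50% inhibition but some replicates fall short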
Target sequence (Q5AAJ8 whole entry, looked up): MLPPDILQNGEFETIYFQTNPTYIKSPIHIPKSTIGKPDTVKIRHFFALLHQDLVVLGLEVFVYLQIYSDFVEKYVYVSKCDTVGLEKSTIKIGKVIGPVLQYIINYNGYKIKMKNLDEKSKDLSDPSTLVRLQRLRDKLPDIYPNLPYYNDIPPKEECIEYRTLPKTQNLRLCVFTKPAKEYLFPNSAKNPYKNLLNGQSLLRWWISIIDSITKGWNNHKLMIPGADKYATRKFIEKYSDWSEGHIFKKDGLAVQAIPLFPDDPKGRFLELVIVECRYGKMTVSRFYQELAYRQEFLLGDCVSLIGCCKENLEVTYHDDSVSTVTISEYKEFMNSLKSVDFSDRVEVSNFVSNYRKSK
Wnt bcat act: Wnt/beta-catenin pathway activation | Wnt/beta-catenin reporter cell assay, activator, plate reader | activation, % at 9.35 µM | actives 1.2% (n = 300,000) | AID 743398; in the data active = activation above about 30%, passing the limit was not always enough; inconclusive = no clear call, values can overlap the other calls;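 note: 0% = neutral control wells and 100% = positive control wells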
C2C12 statin: suppression of simvastatin myotoxicity. C2C12 myotubes + simvastatin, ATP luminescence, 48 h; scaled: DMSO 0, geranylgeraniol control 100. rescue of ATP level, % at 7.49 µM. actives 0.78% (n = 330,000);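 active = mean ATP rescue above about 67%, or every replicate alone reaching that limit, limit read from the data, passing the limit was not always enough; inconclusive = no clear call, values can overlap the other calls; inactive = mean under the limit and some replicate under it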;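 note: myotubes were challenged with 10 µM simvastatin during compound exposure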
MITF act: MITF TRPM1 promoter activation in melanoma cells | SK-MEL-5 TRPM1-promoter luciferase, 24 h; % of positive control, neutral wells = 0 | activation, % at 12.5 µM | actives 0.75% (n = 300,000) | AID 588334;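 active = mean activation of at least 80% with every replicate also reaching 80%; inconclusive = mean reaches 80% but some replicate falls short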;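 note: 0% = neutral control wells and 100% = parthenolide positive control wells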
* hit, by the source's call; ? = inconclusive; nt = no result given.

SMILES	esBAF inh	Rtt109 HAT inh	Wnt bcat act	C2C12 statin	MITF act
CCCCC(=O)Nc1cccc(-c2nnc(-c3ccccc3)o2)c1	7	0	nt	-78	13
CC(=O)Nc1ccc2nc(NC(=O)COc3ccccc3C)sc2c1	22	-4	2	-11	37
CC(O)CNc1nc2ccccc2n1-c1ncnc2sc3c(c12)CCC3 (stereo not given)	3	31	-4	114*	-3
CCCCOc1ccc(C(=O)NCCc2ccccc2)cc1	22	-2	14	-18	26
CS(=O)(=O)N1CCN(C(=O)c2c(F)cccc2F)CC1	-7	0	nt	20	2
Nc1ccc2oc(C3CCCCC3)nc2c1	nt	3	12	nt	10
O=C(NCCc1ccccc1)[C@H]1[C@H](CO)[C@H]2Cn3c(cccc3=O)[C@@H]1N2CC1CC1	2	nt	nt	-24	nt
O=C(Nc1cnc2ccccn2c1=O)c1ccc(Cl)cc1	43*	2	nt	24	86*
Cc1ccc(S(=O)(=O)Nc2ccc3c(c2)C(=O)N([C@H](C)CO)C[C@@H](C)[C@H](CN(C)S(=O)(=O)c2cn(C)cn2)OCCCC[C@@H](C)O3)cc1	-6	nt	nt	nt	nt
CCOC(=O)C1CCN(Cc2c(O)ccc3ccccc23)CC1	nt	0	nt	nt	-6
CCCCCN=C(N)N/N=C/c1c[nH]c2ccc(OC)cc12	-79	78*	5	-120	-96
CC(NC(=O)C1CC=CCC1C(=O)O)C1CC2CCC1C2 (stereo not given)	-5	3	-1	98*	-5
CC(=O)Nc1cnc(-c2cc(C)c(O)c(C)c2)cn1	72*	nt	0	-5	nt
Cc1noc(C)c1NC(=O)Nc1ccc2c(c1)C(=O)N([C@@H](C)CO)C[C@@H](C)[C@H](CN(C)CC1CCCCC1)O2	0	nt	nt	6	nt
O=C(NC(=S)Nc1cccnc1Cl)c1ccc(F)cc1	38	-5	37*	3	53
Cc1ccc2cc(CCNC(=O)c3ccco3)c(=O)[nH]c2c1	26	9	nt	4	103*
O=C(Nc1nc(-c2ccccc2)cs1)c1cccs1	62*	13	nt	-26	61
COCCn1c(-c2ccccc2)csc1=Nc1cccnc1	nt	-6	-1	nt	-1
CCC(=O)N(C)C[C@@H]1Oc2cc(C#CC3(O)CCCC3)ccc2S(=O)(=O)N([C@H](C)CO)C[C@H]1C	-2	nt	nt	-8	nt
COc1ccc(-c2cc(-c3ccc(C)cc3)n[nH]2)c(O)c1	?	2	55*	19	68
Cc1cc(N2CCCC2)ccc1/C=C1\NC(=S)N(C)C1=O	85*	4	54*	-5	79
CCCN1C[C@@H](C)[C@@H](OC)CN(C)C(=O)c2cc(NC(=O)c3ccc(F)cc3)ccc2OC[C@@H]1C	3	nt	nt	-4	nt
CCOc1cc(/C=C2\C(=O)N(c3ccc(C(N)=O)cc3)N=C2C)ccc1OC(=O)c1cccs1	-4	-3	nt	103*	-16
COc1cccc(-c2cc(C(=O)N3CCCCCC3)no2)c1	-21	0	41*	-11	nt
CO[C@H]1CN(C)C(=O)c2ccc(NC(=O)C3CC3)cc2OC[C@H](C)N(C(=O)NC(C)C)C[C@H]1C	2	nt	nt	-15	nt
SMILES	esBAF inh	Rtt109 HAT inh	Wnt bcat act	C2C12 statin	MITF act
CN1CCN(C(=O)C[C@@H]2C=C[C@@H](NC(=O)Nc3ccccc3F)[C@@H](CO)O2)CC1	-3	nt	nt	-7	nt
COC(=O)c1ccc(N=Nc2ccccc2)cc1	76*	-1	12	3	67
O=C(/C=C/c1ccc2c(c1)OCO2)c1ccc[nH]1	nt	-29	42*	nt	53
COc1cccc(/C=C/C(=O)c2ccc[nH]2)c1	60*	-5	nt	11	42
C[C@@H]1CN([C@H](C)CO)C(=O)c2cc(N(C)C)ccc2O[C@@H](C)CCCCO[C@H]1CN(C)C(=O)Nc1ccccc1	-4	nt	nt	4	nt
COc1ccc(Cc2c(-c3cccc(Br)c3)nc3ccc(Br)cn23)c(C)c1	34	nt	0	-27	nt
C[C@@H]1CN([C@@H](C)CO)C(=O)Cc2cc(NS(=O)(=O)c3ccc(F)cc3)ccc2O[C@H]1CN(C)Cc1ccc(-c2ccccc2)cc1	4	nt	nt	80*	nt
COCCn1cnc2cc(C)c(C)cc21	1	-6	nt	18	-5
Nc1ccccc1-c1nc2ccccc2[nH]c1=O	53*	2	9	-1	61
CC1=NN(c2nc(-c3ccc(C)cc3)cs2)C(=O)C1N=Nc1cccc(O)c1 (stereo not given)	5	-7	-2	4	-7
O=C(NC1CCCCCC1)c1ccc2c(=O)n3c(nc2c1)CCCCC3	21	-3	nt	-35	92*
COC(=O)c1ccc(/C=N/N2CCN(Cc3ccc(Cl)cc3)CC2)cc1	nt	nt	51*	nt	nt
Cc1cc(C)nc(Nc2n[nH]c(-c3ccc(N)cc3)n2)n1	11	-4	47*	2	nt
O=C(NC1CCN(C(=O)N2c3ccccc3Sc3ccccc32)CC1)c1ccccc1F	14	-6	1	76*	-7
O=C(Cc1ccncc1)NCC[C@H]1CC[C@@H](NC(=O)Nc2ccc(F)cc2)[C@@H](CO)O1	3	nt	nt	-3	nt
Cc1ccccc1S(=O)(=O)/N=C(/Nc1nc2ccccc2s1)c1ccccc1	62*	14	53*	-1	98*
O=S(=O)(NCCOCC(F)(F)C(F)F)c1ccc2oc3ccccc3c2c1	nt	1	nt	nt	-5
Cc1noc(C)c1S(=O)(=O)N(C)C[C@H]1Oc2ccc(NC(=O)Cn3cnnn3)cc2CC(=O)N([C@H](C)CO)C[C@H]1C	0	nt	nt	7	nt
Nc1nn(-c2ccccc2)c(N)c1N=Nc1ccc2c(c1)OCO2	nt	1	27	nt	20
C[C@@H]1CN([C@@H](C)CO)C(=O)c2cc(-c3ccncc3)cnc2O[C@@H]1CN(C)C(=O)c1ccc(F)cc1	-15	nt	nt	-33	nt
